A number with no mark means an inactive call. Records with an inconclusive call do not appear. Activity calls are given as the source filed them. Unless noted, the call rests on the fitted dose curve; in most records, active means well fitted curve in the direction sought with a large enough effect; inconclusive means small, poorly fitted or top-dose-only effect, or another doubt; inactive means no such curve, though single readings can be large; an effect the other way counts as inactive or inconclusive.

Assay [1] in a line: Cell Viability - BJ (AID 421; calls by dose curve;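 further: potency means the concentration at half of the fitted maximal effect; cells exposed to compound for 40 hours at 37 °C before readout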). The following applies: BJ fibroblast viability, qHTS. A digest of the protocol:
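Cytotoxicity in human BJ foreskin fibroblasts is scored as loss of cellular ATP after a 40-hour exposure, measured by luciferase luminescence. Controls are DMSO and 100 uM tamoxifen.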
(In qHTS, concentration-response curves come from the screen itself.)

The nature of assay [2]: Cell Viability - Jurkat (AID 426;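 active means dose-dependent loss of cell ATP signal giving a full or clear fitted curve, ranked by lower potency value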; further: potency means the concentration at half of the fitted maximal effect). The following applies: qHTS. A digest of the protocol:
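Cytotoxicity was scored as loss of cellular ATP, measured by luciferase-based luminescence, in Jurkat clone E6-1 cells after 40 h compound treatment; tamoxifen and doxorubicin served as positive controls.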

Assay [3] can be described thus: Cell Viability - Hek293 (AID 427;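 active means compounds whose dose-response curve shows a full or clear partial loss of cell viability, called from curve shape rather than a numeric limit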;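 further: potency means the concentration at half of the fitted maximal effect; cells exposed to compound for 40 hours at 37 °C before reading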). The following applies: qHTS. A digest of the protocol:
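qHTS, human embryonic kidney (adenovirus-transformed) cells; 40 hr cpd, 37 °C; CellTiter-Glo ATP luminescence. Norm: DMSO = 0, 100 uM tamoxifen = 100% inhibition. Hill-fit AC50.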

A short description of assay [4]: Cell Viability - MRC5 (AID 434; calls by dose curve;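 further: potency means the concentration at half of the fitted maximal effect; potency reflects cytotoxicity seen as loss of intracellular ATP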). The following applies: MRC5 lung fibroblast viability, qHTS. A digest of the protocol: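 ATP luminescence read-out (CellTiter-Glo, 20 min RT) after 40 hr, 37 °C compound exposure of 1500 MRC5 cells/well. Data normalized to DMSO (basal) and 100 uM tamoxifen (100% inhibition); AC50 from standard Hill equation.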
The nature of assay [5]: Cell Viability - SK-N-SH (AID 435; calls by dose curve;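 further: potency means the concentration at half of the fitted maximal effect; compound exposure lasted 40 h at 37 °C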). The following applies: SK-N-SH neuroblastoma cell viability qHTS. A digest of the protocol:
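SK-N-SH neuroblastoma cells (1500/well) treated 40 h at 37 °C in complete medium; viability read as cellular ATP by CellTiter-Glo luminescence. Normalized to DMSO and 100 uM tamoxifen; AC50 from Hill fits of qHTS concentration-response.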

Assay [6] deals with Mitogen-activated protein kinase 10 (Mus musculus) (UniProt Q61831). The assay can be described thus: JNK3 AlphaScreen Assay (AID 530; active means well fitted curve in either direction with a large enough effect, not every such curve was filed as active;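 further: kinase came from lysate of stimulated human HepG2 cells; signal reports phosphorylation of biotinylated GST-cJun 1-79 at Ser73 with 10 µM ATP; on the % scale 0 is the no-effect control and ±100 the full control effect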). The note with it: JNK3 lysate, c-Jun phosphorylation; series mostly up to 57.1 µM. An outline of the steps:
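HepG2 lysate (IL-1b/TNFa pre-activated) + biotin-GST-cJun 1-79 + anti-pSer73 cJun; cpd titration, 15 min RT; ATP 10 uM start; Tris pH 7.6, MgCl2, DTT, vanadate; beads in EDTA buffer; AlphaScreen.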
For orientation: Alpha assays give light when donor and acceptor beads are brought close together.

Assay [7] in a line: Cell Viability - N2a (AID 540).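 Further: plate controls were DMSO alone for no effect and tamoxifen control for full effect; nearly all actives have a fitted effect of over 45% in size.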 The following applies: N2a mouse neuroblastoma cell viability; activity change, negative = cytotoxicity: at 92.2 µM (top of the series). An outline of the steps: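 In this qHTS cytotoxicity screen, ATP-dependent luciferase luminescence reports viable N2a cells after a 40 hr compound exposure in complete culture medium. Potencies are AC50 values from standard Hill equation fits.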

Assay [8] can be described thus: Cell Viability - NIH 3T3 (AID 541).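 Further: plate controls were DMSO alone for no effect and tamoxifen positive control for full effect; nearly all actives have a fitted effect of over 25% in size.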 The note with it: NIH 3T3 cell viability, qHTS; activity change, negative = cytotoxicity: at 92.2 µM (top of the series). A digest of the protocol:
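In this cytotoxicity screen, acute toxicity is scored as an ATP drop measured by CellTiter-Glo in NIH 3T3 fibroblasts following a 40 hr, 37 °C incubation with compound.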

A short description of assay [9]: Cell Viability - HUV-EC-C (AID 542). Further: on the % scale 0 is the no-effect control and ±100 the full control effect; nearly all actives have a fitted effect of over 35% in size. The note with it: HUV-EC-C endothelial cell viability, qHTS; series mostly up to 92.2 µM. A digest of the protocol:
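Concentration-dependent ATP loss in HUV-EC-C cells is the measure. Exposure lasts 40 hr at 37 °C; luminescence follows CellTiter-Glo addition, and Hill fits give AC50.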

Assay [10] in a line: Cell Viability - H-4-II-E (AID 543). Further: on the % scale 0 is the no-effect control and ±100 the full control effect; nearly all actives have a fitted effect of over 35% in size. The note with it: H-4-II-E rat hepatoma viability; series mostly up to 92.2 µM. A digest of the protocol: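 AC50 from Hill-modelled qHTS concentration-response curves. H-4-II-E rat hepatoma cells in complete medium, 40 hr exposure at 37 °C, viability by CellTiter-Glo ATP luminescence.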
Assay [11] in a line: Cell Viability - Renal Proximal Tubule (AID 545). Further: nearly all actives have a fitted effect of over 40% in size. The following applies: renal proximal tubule cells viability, primary cells of rat origin; series mostly up to 91.7 µM. A digest of the protocol:
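Rat renal proximal tubule primary cells, 1000/well, exposed to compounds for 40 hr at 37 °C in complete medium; cellular ATP read by CellTiter-Glo luminescence. AC50 from concentration-response fitted with standard Hill equation.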

A short description of assay [12]: Cell Viability - Mesenchymal (AID 546).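 Further: cells exposed to compound for 40 hours before reading.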 The following applies: mesenchymal cells viability, qHTS; series mostly up to 91.7 µM. A digest of the protocol: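 Human renal mesenchymal cells (glomerulus-derived), 1000 cells/well, 5 hr 37 °C pre-incubation; compound 40 hr, 37 °C; CellTiter-Glo, 20 min RT; luminescence; AC50 via Hill equation.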
Assay [13] is described as follows: Cellular Toxicity (caspase-3) HepG2 (AID 654).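 Further: cells exposed to compound for 16 hours before reading; 0% = DMSO alone and 100% = caspase signal from 100 µM tamoxifen.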 The note with it: HepG2 caspase-3 activation, luminescence; series mostly up to 92.2 µM. A digest of the protocol:
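Concentration-response AC50 values reflect caspase-3/7 induction in HepG2 cells after 16 hours of compound exposure, quantified by luminescence from liberated aminoluciferin and referenced to 100 uM tamoxifen as full stimulation.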

The nature of assay [14]: Cellular Toxicity (caspase-3) Jurkat (AID 655).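 Further: cells exposed to compound for 16 h at 37 °C before reading.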 The following applies: Jurkat caspase-3 activation, luminescence; caspase-3 activation: at 92.2 µM (top of the series), DMSO = 0%, tamoxifen = 100%. A digest of the protocol: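 Jurkat cells (5000/well) in complete medium exposed 16 h at 37 C; caspase-3/7 activity read by Caspase-Glo luminescence after 20 min at room temperature. Normalized to DMSO and 100 uM tamoxifen; AC50 from Hill fits.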

Assay [15] can be described thus: Cellular Toxicity (caspase-3) HUV-EC-C (AID 656). The note with it: HUV-EC-C cells, caspase-3 activation (apoptosis), vehicle = 0, 100 µM tamoxifen = 100%; series mostly up to 92.2 µM. A digest of the protocol:
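HUV-EC-C cells (1000/well) in complete medium, compound-treated 16 h at 37 °C; caspase-3/7 activity read by Caspase-Glo 3/7 luminescence. Normalized to DMSO (basal) and 100 uM tamoxifen (100%); AC50 from Hill-equation concentration-response fits.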

A short description of assay [16]: Cellular Toxicity (caspase-3) SHSY5Y (AID 657). The note with it: SH-SY5Y caspase-3 activation, DMSO zero, 10 µM staurosporine = 100%; series mostly up to 91.7 µM. A digest of the protocol:
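SH-SY5Y human neuroblastoma cells, 1500/well, exposed to compound for 16 hours at 37 °C in complete medium. Caspase-3/7 activity read by Caspase-Glo luminescence after 1 hr at room temperature, normalized to DMSO and 10 uM staurosporine; AC50 from Hill fit.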

The nature of assay [17]: Cellular Toxicity (caspase-3) BJ (AID 658). The following applies: BJ fibroblasts, luminescence, normalized: DMSO 0%, staurosporine 100%; series mostly up to 91.7 µM. A digest of the protocol: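 qHTS, BJ fibroblasts, 1000 cells/well; 5 hr preincubation, 16 hr compound, 37 °C; Caspase-Glo 3/7 reagent, 1 hr RT; luminescence. DMSO = 0%, 10 uM staurosporine = 100%. Hill-equation AC50.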

A short description of assay [18]: Cellular Toxicity (caspase-3) MRC-5 (AID 659). The note with it: MRC-5 cells, luminescence, normalized: DMSO 0%, 10 µM staurosporine 100%; series mostly up to 91.7 µM. An outline of the steps: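 MRC-5 fibroblasts, 1500/well; 16 h cpd, 37 °C; Caspase-Glo 3/7, 1 h RT; lumi read. Norm: DMSO = 0%, 10 uM staurosporine = 100%. Hill-fit AC50 from qHTS conc-response.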

A short description of assay [19]: Cell Viability - HepG2 (AID 433; calls by dose curve;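 further: potency means the concentration at half of the fitted maximal effect; potency for ATP loss meaning cytotoxicity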). The following applies: qHTS. An outline of the steps:
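HepG2 cells, 1500 per well, treated 40 hr at 37 °C in complete medium; viability from intracellular ATP by CellTiter-Glo luminescence. Normalized to DMSO and 100 uM tamoxifen; AC50 from Hill fit of qHTS concentration-response.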

A short description of assay [20]: Cell Viability - SH-SY5Y (AID 544). Further: nearly all actives have a fitted effect of over 55% in size. The following applies: SH-SY5Y neuroblastoma cell viability; viability change, negative = cytotoxic: at 92.2 µM (top of the series). A digest of the protocol:
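Quantitative HTS in SH-SY5Y neuroblastoma cells, 40 hr treatment at 37 °C, ATP content by luciferase luminescence; AC50 from Hill fits.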

On to `Cc1ccco1`, for which the Potency in [1], in assay [2], in assay [3], in assay [4] and in [5] was over 92 µM throughout. The compound was called inactive in assay [6], in [15], in assay [16], in assay [17] and in assay [18]. Besides, the activity change, negative = cytotoxicity in assay [7] is 0.379%. The Potency entry in assay [8], in [9], in assay [10], in assay [11], in [12] and in [13] was “inactive” each time. For the same compound, the caspase-3 activation in [14] is 0.939%.

In the case of `O=C(O)c1ccc(CO)o1`, the Potency in assay [1], in [2], in [19], in assay [4] and in assay [5] was over 92 µM each time. For the same compound, the compound was called inactive in assay [6], in assay [15], in assay [16], in [17] and in assay [18]. The activity change, negative = cytotoxicity in assay [7] is -2.4%. The Potency entry in assay [8], in assay [10], in assay [20], in assay [11], in assay [12] and in assay [13] was “inactive” each time. For the same compound, the caspase-3 activation in [14] was 1.29%.

Regarding `CC(C)Nc1ccccc1`, the Potency in [1], in assay [2], in [19], in [4] and in assay [5] was over 92 µM each time. The call in assay [6], in assay [15], in [16], in assay [17] and in assay [18] was inactive. The activity change, negative = cytotoxicity in assay [7] is -9.13%. Further, the Potency entry in assay [8], in assay [9], in assay [10], in [20], in [11] and in assay [12] was “inactive” in each case. In addition, in [14], the caspase-3 activation was 2.39%.

Take `CCCCC/C=C/C=C/C=O`: the Potency is over 92 µM in [1]; 29.6 µM (active) in assay [2]; over 92 µM in assay [19]; over 92 µM in assay [4]; over 92 µM in assay [5]. Further, the call in assay [6], in assay [15], in assay [16], in assay [17] and in assay [18] was inactive. Further, the activity change, negative = cytotoxicity in assay [7] is -106% (active); in assay [8], -100% (active). The Potency entry in assay [9], in assay [10], in [20], in [11] and in assay [12] was “inactive” in each case.

For `CCOC(=O)C(C)C(C)=O` (stereo unspecified), the Potency in assay [1], in [2], in [19], in assay [4] and in assay [5] was over 92 µM in each case. Besides, the result in assay [6], in assay [15], in assay [16], in assay [17] and in assay [18] was inactive. In addition, the activity change, negative = cytotoxicity in assay [7] is 0.646%. Besides, the Potency result in assay [8], in assay [10], in assay [20], in assay [11], in [12] and in [13] was “inactive” in each case. Moreover, the caspase-3 activation in assay [14] is 3.08%.

Take `O=[N+]([O-])c1ccc(Cl)cc1Cl`: the Potency in assay [1], in assay [2], in assay [19], in assay [4] and in assay [5] was over 92 µM each time. Also, the compound was classed as inactive in assay [6], in assay [15], in assay [16], in assay [17] and in [18]. Besides, the activity change, negative = cytotoxicity in assay [7] was 10.8%. The Potency result in [8], in assay [9], in assay [10], in assay [12] and in [13] was “inactive” in each case. The caspase-3 activation in assay [14] was 1.63%.
